# Inconclusive results are not listed. Active and inactive are the calls of the source. The call rests on the fitted dose curve; in most records, active means well fitted activation curve with a large enough effect in the signal ratio, with a control signal flat (not every such curve was filed as active); inconclusive means small, poorly fitted or top-dose-only effect, or a change in a side signal; inactive means flat fitted curve, though single readings scatter; the % refers to the signal ratio.
# Test: Confirmation Concentration-Response Assay for Cell signaling CRE-BLA (Fsk stim)
# Settings: CHO CRE-bla reporter (cAMP response element driving beta-lactamase), NKH477 EC10 stim, FRET ratio; series mostly up to 38.3 µM
# Source text: NIH Molecular Libraries Screening Centers Network [MLSCN] NIH Chemical Genomics Center [NCGC] MLSCN Grant: 1X01MH079867-01 Assay Provider: Marshall W. Nirenberg, U.S. National Heart, Lung and Blood Institute CRE beta-lactamase Assay Overview Memories persist for different lengths of time, from seconds or minutes to a lifetime. There are two kinds of memory: short-term memory (STM) and long-term memory (LTM). STM lasts for minutes to hours, which maybe mediated by modifications of molecules involved in synaptic functions. LTM lasts for days or longer, and may be due to the formation of new synapses or restructuring of existing synapses. LTM, but not STM, requires gene transcription and synthesis of proteins. CREB (cyclic-AMP Responsive Element Binding Protein) is one of the candidates plays an important role for enhancement of some types of LTM. CREB, a family of transcription factors, regulates the transcription of genes containing cAMP Responsive Elements (CRE). CRE is a nucleotide sequence often found in the promoter regions of genes that are binding sites for CREB. Using a beta-lactamase reporter-gene under control of cAMP responsive element, a cell-based assay [CellSensor(TM) CRE-bla CHO developed by Invitrogen Corp.] was used to measure forskolin-induced signaling. The selected compounds were measured for their ability to modulate positively the action of EC10 NKH 477, a water soluble forskolin, on reporter gene activity. Compounds were screened in a titration series in 1536-well format. Positive modulators were identified based on the AC50 values derived from the screening data.
# NCGC Assay Protocol Summary 2000 cells/5uL in Opti-MEM medium containing 0.5% dialyzed FBS, 0.1 mM NEAA, 1 mM sodium pyruvate and 10 mM HEPES was dispensed into 1536-well plates and cells were cultured at 37 degrees Celsius overnight. Next day 23 nL of compounds or DMSO were delivered to each well using a pin tool, and 1uL of EC10 level of NKH 477, or EC100 level of IBMX, a PDE inhibitor, in the present of NKH 477, or assay medium was added. And then the plates were incubated at 37 degrees Celsius for 3 hours. 1 uL of CCF4-dye mixture was added to each well. After incubated at room temperature for 2 hours the plates were measured on an EnVision plate reader at Excitation 405nm, Emission1=460nm and Emission 2=530nm. The %Activity was determined from the ratio of 460nm/530nm. Keywords: NIH Roadmap, MLSCN, MLSMR, qHTS, NCGC, CRE, beta-lactamase reporter-gene assay.
row,SMILES,Potency
1,Cn1c(O)c(C=NCCOc2ccc(Cl)cc2)c(=O)n(C)c1=O,15.8 µM (active)
2,Cn1c(C(=O)N2CCC3(CC2)OCCO3)cc2c(=O)n(C)c3ccccc3c21,25.1 µM (active)
3,CC(C)C(=O)N1CCN(CCN=Cc2c(O)n(C)c(=O)n(C)c2=O)CC1,inactive
4,COc1cc2c(c(OC)c1OC)-c1ccc(OC)c(=O)cc1[C@@H](NC(C)=O)CC2,5.01 µM (active)

# From PubChem BioAssay AID916 (National Center for Advancing Translational Sciences (NCATS), 2007)
